Activity calls are given as the source filed them. No stated cut-off is given here; in the data, active means inhibition above about 50%; inactive means the rest.

The target in the experiment is Vascular endothelial growth factor receptor 2 (Homo sapiens) (UniProt P35968). Put plainly: Biochemical primary assay, inhibitors of H. sapiens VEGFR2, LANCE Ultra time-resolved FRET readout, NPC library (AID 1117353). The following applies: LANCE Ultra TR-FRET kinase assay; at 20 µM (top of the series). (In general: In TR-FRET formats the signal depends on donor and acceptor labels being close together.)
Vascular endothelial growth factor receptor 2 (Homo sapiens), sequence (P35968 whole entry, looked up): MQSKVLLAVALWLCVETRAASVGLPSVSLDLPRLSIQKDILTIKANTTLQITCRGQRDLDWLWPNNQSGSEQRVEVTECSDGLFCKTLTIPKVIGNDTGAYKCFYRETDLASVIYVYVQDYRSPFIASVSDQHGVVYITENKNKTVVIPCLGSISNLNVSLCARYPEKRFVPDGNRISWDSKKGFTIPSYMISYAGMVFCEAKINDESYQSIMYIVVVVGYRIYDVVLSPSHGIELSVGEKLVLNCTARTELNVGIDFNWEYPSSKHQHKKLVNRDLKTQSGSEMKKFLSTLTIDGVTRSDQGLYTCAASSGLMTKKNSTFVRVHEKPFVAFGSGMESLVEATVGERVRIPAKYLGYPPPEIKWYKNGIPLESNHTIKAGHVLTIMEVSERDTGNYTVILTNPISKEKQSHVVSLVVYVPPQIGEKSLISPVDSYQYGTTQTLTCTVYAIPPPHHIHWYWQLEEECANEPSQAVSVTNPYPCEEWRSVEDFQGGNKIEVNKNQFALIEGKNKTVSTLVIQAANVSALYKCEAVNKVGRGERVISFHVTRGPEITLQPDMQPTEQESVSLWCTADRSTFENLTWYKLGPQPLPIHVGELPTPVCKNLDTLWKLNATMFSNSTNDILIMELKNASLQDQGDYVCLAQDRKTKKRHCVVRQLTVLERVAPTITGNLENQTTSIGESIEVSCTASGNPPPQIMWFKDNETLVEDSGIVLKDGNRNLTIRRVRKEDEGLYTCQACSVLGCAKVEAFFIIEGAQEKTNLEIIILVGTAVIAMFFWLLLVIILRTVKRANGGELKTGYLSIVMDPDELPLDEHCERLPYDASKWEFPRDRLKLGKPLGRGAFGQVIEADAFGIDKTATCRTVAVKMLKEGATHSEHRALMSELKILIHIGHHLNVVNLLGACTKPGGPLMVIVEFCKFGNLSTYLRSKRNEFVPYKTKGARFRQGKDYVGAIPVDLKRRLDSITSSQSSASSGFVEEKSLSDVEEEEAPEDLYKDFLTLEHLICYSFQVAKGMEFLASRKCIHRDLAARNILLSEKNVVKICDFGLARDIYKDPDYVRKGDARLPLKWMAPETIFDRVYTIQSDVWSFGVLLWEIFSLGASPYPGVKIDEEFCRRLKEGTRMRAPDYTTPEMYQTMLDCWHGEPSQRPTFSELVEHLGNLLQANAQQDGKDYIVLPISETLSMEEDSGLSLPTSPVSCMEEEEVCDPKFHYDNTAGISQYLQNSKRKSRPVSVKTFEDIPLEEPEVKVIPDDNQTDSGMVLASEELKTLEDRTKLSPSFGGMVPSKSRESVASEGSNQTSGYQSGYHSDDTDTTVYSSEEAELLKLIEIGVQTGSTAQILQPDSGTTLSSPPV
By inhibition is commonly meant the relative decrease from the control value, in per cent. With `COc1c(C)c2c(c(O)c1C/C=C(\C)CCC(=O)OCCN1CCOCC1)C(=O)OC2`, the inhibition was -1.65% (inactive).
Under `O=C(CCCCCCC(=O)Nc1ccccc1)NO` stands -32.6% (inactive); under `CCC(C)n1ncn(-c2ccc(N3CCN(c4ccc(OC[C@H]5CO[C@](Cn6cncn6)(c6ccc(Cl)cc6Cl)O5)cc4)CC3)cc2)c1=O` (stereo partly drawn), 22.4% (inactive).
Consider `C[n+]1c2cc(N)ccc2cc2ccc(N)cc21` (tested in a mixture with another compound), for which the inhibition is -22% (inactive).
For `CC(C)C[C@H](NC(=O)[C@H](Cc1ccccc1)NC(=O)c1cnccn1)B(O)O`, the inhibition is 19% (inactive).
In the case of `Oc1c(I)cc(I)c2cccnc12` it was 0.24% (inactive); in that of `O=c1[nH]c(=O)n([C@H]2C[C@H](O)[C@@H](CO)O2)cc1F`, -21.7% (inactive); in that of `COC(=O)Nc1nc2ccc(C(=O)C3CC3)cc2[nH]1`, 69.1% (active).
In the case of `CCCCCCCCCCCCCCCC[n+]1ccccc1` it was -114% (inactive); in that of `C=CC(=O)Nc1cc2c(Nc3ccc(F)c(Cl)c3)ncnc2cc1OCCCN1CCOCC1`, 98.7% (active).
`Cc1cc(C)c(/C=C2\C(=O)Nc3ccccc32)[nH]1`: the inhibition was 98.7% (active).
In the case of `CC[C@@]1(O)C(=O)OCc2c1cc1n(c2=O)Cc2c-1nc1ccccc1c2/C=N/OC(C)(C)C`, the inhibition is 18.1% (inactive).
Turning to `Oc1c(Cl)cc(Cl)cc1Sc1cc(Cl)cc(Cl)c1O`, the inhibition was 60.4% (active).
In the case of `Cc1cc(=O)c2c(O)c3c(O)cc(=O)c4c3c3c(cc(O)c1c23)C(C)(C)C=4O` it was 22.3% (inactive); in that of `O=[N+]([O-])c1ccc(O)c2ncccc12`, 11.1% (inactive); in that of `CCCCC1C(=O)N(c2ccccc2)N(c2ccc(O)cc2)C1=O` (stereo not drawn), 29.1% (inactive).
`Cc1ccccc1C(=O)Nc1ccc(C(=O)N2CCCC(N(C)C)c3ccccc32)cc1` (stereo not drawn): the inhibition was 41.5% (inactive).
Regarding `COCc1c(C(C)C)nc(C(C)C)c(/C=C/[C@@H](O)C[C@@H](O)CC(=O)O)c1-c1ccc(F)cc1`, the inhibition is 31.8% (inactive).
In the case of `Cc1cc(C2CCCCC2)n(O)c(=O)c1` it was 4.72% (inactive).
Under `COc1cc2c(c(OC)c1OC)-c1ccc(OC)c(=O)cc1[C@@H](NC(C)=O)CC2` stands -20.7% (inactive); under `COc1cc([C@@H]2c3cc4c(cc3[C@H](O)[C@H]3COC(=O)[C@H]23)OCO4)cc(OC)c1OC`, 28.2% (inactive).
On to `Nc1nc(=S)c2[nH]cnc2[nH]1`, for which the inhibition is -5.99% (inactive).
In the case of `CN(C)c1ccc2nc3ccc(=[N+](C)C)cc-3sc2c1` it was -6.83% (inactive); in that of `O=c1c(-c2ccccc2)c1-c1ccccc1`, 28.3% (inactive); in that of `CCCCCCNC(=O)n1cc(F)c(=O)[nH]c1=O`, -15.1% (inactive).
In the case of `O=C(Nc1ccc([N+](=O)[O-])cc1Cl)c1cc(Cl)ccc1O` it was 5.08% (inactive).
With `CC[C@@H]([C@H](C)O)n1ncn(-c2ccc(N3CCN(c4ccc(OC[C@@H]5CO[C@@](Cn6cncn6)(c6ccc(F)cc6F)C5)cc4)CC3)cc2)c1=O`, the inhibition is 22.9% (inactive).
`COC(=O)Nc1nc2ccc(C(=O)c3cccs3)cc2[nH]1`: the inhibition is 60% (active).
Under `CCN(CC)CCNc1ccc(CO)c2sc3ccccc3c(=O)c12` stands 7.72% (inactive); under `COc1cc2nc(N3CCN(C(=O)c4ccco4)CC3)nc(N)c2cc1OC`, -41.4% (inactive).
In the case of `CCc1nc(N)nc(N)c1-c1ccc(Cl)cc1` it was 17% (inactive); in that of `CC[C@]1(O)C[C@@H]2CN(CCc3c([nH]c4ccccc34)[C@@](C(=O)OC)(c3cc4c(cc3OC)N(C)[C@H]3[C@@](O)(C(=O)OC)[C@H](OC(C)=O)[C@]5(CC)C=CCN6CC[C@]43[C@@H]65)C2)C1`, -21.1% (inactive); in that of `CCN(CC)CCOc1ccc(/C(=C(\Cl)c2ccccc2)c2ccccc2)cc1`, -7.53% (inactive).
On to `Cn1cnc([N+](=O)[O-])c1Sc1ncnc2nc[nH]c12`, for which the inhibition is -18.2% (inactive).
In the case of `Cc1cc2c(C(C)C)c(O)c(O)c(C=O)c2c(O)c1-c1c(C)cc2c(C(C)C)c(O)c(O)c(C=O)c2c1O` it was -2.11% (inactive).
Take `COc1cc(NCc2ccc3nc(N)nc(N)c3c2C)cc(OC)c1OC`: the inhibition was 35.8% (inactive).
For `CCCCCCCCCCCCCCCCCCNC(=O)OC1CCN(C(=O)OC[C@H](COC(=O)N(Cc2cccc[n+]2CC)C(=O)c2ccccc2OC)OC)CC1`, the inhibition was -459% (inactive).
On to `O=C1c2c(O)ccc(O)c2C(=O)c2c(NCCNCCO)ccc(NCCNCCO)c21`, for which the inhibition was -38% (inactive).

These data come from PubChem BioAssay AID1117353 (Cheminformatics & Chemogenomics Research Group (CCRG), …, 2015).
